PubChem BioAssay AID2551 (National Center for Advancing Translational Sciences (NCATS), 2010)
About 17,000 (5.5%) of roughly 310,000 compounds were called active. Another 11% or so got no clear call; they are omitted. Calls follow the shape of the dose curve; as a rule, active = well fitted inhibition curve with a large enough effect; inconclusive = small, poorly fitted or top-dose-only effect, or effect the other way; inactive = no such curve, though single readings can be large or run the other way. The full list was thinned out, with actives kept by preference.

target: Nuclear receptor ROR-gamma (Mus musculus) (UniProt P51450); experiment: qHTS for inhibitors of ROR gamma transcriptional activity; settings: Drosophila S2 Gal4-RORgamma UAS-luciferase reporter, 20 h; series mostly up to 53.6 µM; activity change, negative = inhibition: at the top concentration; also: nearly all actives have a fitted effect of over 60% in size
Sequence (P51450 whole entry, looked up, the tested form may be a part): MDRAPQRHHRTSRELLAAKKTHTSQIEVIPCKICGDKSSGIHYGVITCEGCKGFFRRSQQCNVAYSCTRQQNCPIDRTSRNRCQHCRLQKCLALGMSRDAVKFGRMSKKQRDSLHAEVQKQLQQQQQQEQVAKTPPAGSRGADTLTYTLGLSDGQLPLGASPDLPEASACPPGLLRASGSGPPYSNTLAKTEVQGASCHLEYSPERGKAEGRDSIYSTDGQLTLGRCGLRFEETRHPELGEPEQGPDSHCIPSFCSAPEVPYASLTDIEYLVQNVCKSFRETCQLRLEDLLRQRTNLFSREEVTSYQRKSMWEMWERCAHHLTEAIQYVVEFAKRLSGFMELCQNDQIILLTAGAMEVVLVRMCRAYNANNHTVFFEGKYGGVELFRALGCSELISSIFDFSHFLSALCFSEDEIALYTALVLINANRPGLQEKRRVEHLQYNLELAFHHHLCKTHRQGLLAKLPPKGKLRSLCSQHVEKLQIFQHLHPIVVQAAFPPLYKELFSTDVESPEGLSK
Method in brief: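 Luciferase reporter read in Schneider cells carrying Gal4-RORγ (mouse) and UAS-Photinus luciferase; cells given compound 1 h before 700 uM copper sulfate induction, then incubated 20 h at ambient temperature.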
% is scaled to controls: 0 for no effect and ±100 for the full control effect; potency is read from the fitted curve at half-maximal effect.

Activity change, negative = inhibition, inactive:
CN1CCN(c2ccc(NC(=O)c3ccc4c(c3)[nH]c(=O)n4Cc3ccc(F)cc3)cc2)CC1 16.3%
Cc1ccc(CC2CC(=O)N(c3cc(C)ccc3C)C2=O)cc1 (stereo not given) 29.6%
Cc1ccccc1OCC(=O)N(Cc1cccc(F)c1)C1CCS(=O)(=O)C1 (stereo not given) 16.9%
CCn1c(CNC(=O)c2cc(OC)c(OC)c(OC)c2)cc2cc(C)ccc21 31.6%
Cc1ccc(Cl)cc1NC(=O)c1ccccn1 -15.2%
Cn1c(-c2ccc(F)cc2)cnc1SCC(=O)NNC(=O)Cc1ccccc1 -1.11%
COCCNc1nc(N)c([N+](=O)[O-])c(N2CCCCCC2)n1 21.8%
COc1ccc(C(=O)N2CCCN(C)CC2)c(OC)c1 21.7%
Cc1ccc2c(c1)N(CC(=O)N1CCC(O)CC1)C(=O)CO2 -19.4%
CC(=O)c1ccc(NC(=O)c2ccc(-n3cncn3)c([N+](=O)[O-])c2)cc1 -17.2%
COCCNC(=O)COc1ccc(N(C)S(=O)(=O)c2ccc3ccccc3c2)cc1 -0.588%
CN(CC1CCCO1)S(=O)(=O)c1ccc(C(=O)Nc2ccc([N+](=O)[O-])cc2)cc1 (stereo not given) 13.7%
CC1CC(C)CN(CCCNC(=O)c2csc3c2CCCCC3)C1 (stereo not given) -3.43%
O=C(CSc1n[nH]c(=O)n1-c1ccccc1)Nc1ccccc1C(F)(F)F -8.7%
COc1ccc(/C=N/Nc2nc3ccccc3o2)cc1OC -33.2%
CCNC(=O)CCc1nc(-c2ccc(C)cc2)no1 34.1%
CC1(C)Cc2ccccc2/C(=C/C(=O)c2ccccc2)N1 -0.188%
CCc1ccc(OCC(=O)NCC(c2ccc(Cl)cc2)N2CCCCC2)cc1 (stereo not given) 0%
N#Cc1c(-c2ccccc2)nc(SCc2cccc(C(F)(F)F)c2)[nH]c1=O -5.35%
CC1CCCN(CC(=O)Nc2cc(Cl)ccc2Oc2ccccc2)C1 (stereo not given) 4.22%
CCOC(=O)c1c(NC(=O)C(C)Sc2c[nH]c3ccccc23)sc2c1CCC2 (stereo not given) 22.1%
CN1/C(=C\C(=O)c2cccnc2Cl)C(C)(C)c2ccccc21 33.5%
Cn1c(=O)c2sccc2n(Cc2ccc(Br)cc2)c1=O 61.6%
CN(C)c1nc(Nc2ccc(Cl)c(Cl)c2)nc(N(C)C)n1 22%
CCCCn1c(SCC(=O)N2CCOCC2)nc2c1c(=O)n(C)c(=O)n2C 8.39%
COCCN1CCn2c(nc3cc(NS(C)(=O)=O)ccc32)C1 9.64%
Cc1[nH]n(-c2ccccc2)c(=O)c1N=Nc1ccccc1C(=O)N1CCCCC1 0.698%
CC1CN(CC(=O)NC(C)c2ccccc2)CC(C)O1 (stereo not given) -6.55%
COC(=O)C1=CN(Cc2ccc(OC)cc2)C=C(C(=O)OC)C1c1ccc(O)c(OC)c1 2%
CCC1(C)Cc2c(sc3nc(SC)[nH]c(=O)c23)CO1 (stereo not given) 21.3%
O=C(Nc1ccccc1N1CCCCC1)c1cccc(F)c1 -27.2%
O=C(COc1ccc2c3c(c(=O)oc2c1)CCCC3)NCC(O)c1ccccc1 (stereo not given) -20.8%
C=CCn1c(COc2ccccc2)nnc1SCC(=O)NCC(=O)OCC -36.1%
COc1cc(Cl)c(C)cc1NC(=O)CN1CCCCCC1 3.84%
O=C(O)c1[nH]c2ccccc2c1C(c1cccc(O)c1)c1c(C(=O)O)[nH]c2ccccc12 -7.71%
O=C(NCCN1CCCC(O)C1)c1cc(COc2c(F)cccc2F)on1 (stereo not given) 4.43%
Cc1ccc2c(c1)N(CC(=O)N1CCC(C)CC1)C(=O)c1cccnc1O2 1.07%
COc1ccc(C(=O)NC2CCN(C(=S)NCCc3ccccc3)CC2)cc1 -2.05%
O=C1c2cccc3cc(Br)cc(c23)C(=O)N1Nc1ccccc1 -19.1%
O=C(COc1ccc(S(=O)(=O)Nc2cccc(C(F)(F)F)c2)cc1)N1CCOCC1 39.9%
O=C(Cc1ccccc1)Nc1cccc(NC(=O)c2ccccc2)c1 28.4%
CCCOc1cccc(C(=O)NCCCNC(=O)c2cccnc2)c1 22.3%
CCOC(=O)N1CCN(S(=O)(=O)N2CCCC(C(=O)NCCCN3CCC(C)CC3)C2)CC1 (stereo not given) -6.51%
COc1ccc(OC)c(NC(=O)C2CCCN2S(=O)(=O)c2cccc3nsnc23)c1 (stereo not given) -27.5%
N[C@@H](Cc1ccccc1)C(=O)N1CCC(C(=O)NCC(=O)Nc2ccc(F)cc2)CC1 -3.33%
NC(=O)C1CC(=O)N(c2ccc(OCC(=O)NCc3ccccc3)cc2)C1 (stereo not given) -32.6%
CN(CC(=O)Nc1ccccc1[N+](=O)[O-])Cc1ccc(Br)cc1 16%
Cc1c(CN2CCC(n3nccc3NC(=O)CCc3ccccc3)CC2)cnn1C -18.5%
CCCn1nc(NC(=O)C(C)C)c2cc3cc(OC)ccc3nc21 5.01%
COc1ccc(S(=O)(=O)n2cnc3ccccc32)c(C)c1 40%
O=C(Nc1ccccc1Cl)Nc1cccc2cccnc12 19.6%
CC(=O)NCC(=O)N1CCCC(C(=O)c2ccc3c4c(cccc24)CC3)C1 (stereo not given) 29.4%
O=C(Cc1cc(=O)[nH][nH]1)N/N=C/c1ccccc1[N+](=O)[O-] 7.28%
Cc1ccc(CNC(=O)Cc2cn(C)c3ccccc23)cc1 24.8%
CCOC(=O)C1(Cc2ccccc2C)CCCN(C(=O)CN2C(=O)CSC2=O)C1 (stereo not given) 0%
Fc1ccc(-c2ccc(NCCN3CCOCC3)nn2)cc1 20%
COc1ccc(CNc2nccs2)cc1 -17.8%
O=C(N/N=C\C1CC=CCC1)c1ccc(Br)o1 (stereo not given) -8.11%
Cc1cc(C)n(CC(=O)Nc2ccc([N+](=O)[O-])cc2)n1 4.43%
O=C(/C=C/c1ccccc1)c1ccccc1O -1.98%
Cc1ccc2nc(NCCCNC(=O)c3cnccn3)c(C#N)cc2c1 -1.25%
COc1ccc(CNC2CCCCC2)cc1 -10.4%
CC(C)(C)Nc1c(N)c(=O)oc2ccccc12 13.4%
CCC(CC)c1nnc(NC(=O)C2CCN(C(=O)c3ccco3)CC2)s1 35.8%
COc1ccccc1N1CCN(C(=O)c2cc(=O)c3cc(C)cc(C)c3o2)CC1 -7%
CCOC(=O)c1c(NC(=S)Nc2ccccc2)sc2c1CCN(C)C2 -15.4%
CCC(C)C(NC(=O)C1CCC(=O)N1C(=O)OCc1ccccc1)C(=O)NC(C(=O)N1CCCC1C(N)=O)C(C)CC (stereo not given) 22.4%
COc1cccc(OCc2nnc3n2N=C(c2ccccc2)C(CC(=O)O)S3)c1 (stereo not given) -7.78%
COc1ccc(C(CNC(=O)c2cc3c(s2)CCCC3)N2CCOCC2)cc1 (stereo not given) -19.1%
Cc1cc(C)cc(NC(=O)NCc2ccccn2)c1 11.9%
CCCCNC(=O)CN1C(=O)NC(Cc2ccccc2)(Cc2ccccc2)C1=O 1.1%
CCOc1ccc(NC(=O)C(C)N2C(=O)c3ccccc3C2=O)cc1 (stereo not given) -2.48%
CCCNC(=O)C(=O)Nc1cc2c3c(c1)CCC(=O)N3CCC2 -25.3%
O=C(NCc1ccco1)C(c1ccncc1)N(C(=O)Cn1nnc2ccccc21)c1ccccc1 (stereo not given) 19.7%
CCCC1=Nc2cc(C(=O)NCCN3CCCC3)ccc2Sc2ccccc21 -10.6%
Cc1cc(C)n(CCNS(=O)(=O)c2ccc(Cl)cc2)n1 12.2%
O=c1c([N+](=O)[O-])cc(C(F)(F)F)cn1Cc1cccc(Cl)c1 26.4%
COc1ccc(CCn2c(=N)c(C(=O)NCC3CCCO3)cc3c(=O)n4cccc(C)c4nc32)cc1OC (stereo not given) -28%
COc1cccc(NC(=O)C2CCCN(c3ncnc4c3nc3n4CCCCC3)C2)c1 (stereo not given) 2.68%
COCCn1c(SCC(=O)Nc2nc(C)cs2)nnc1C(C)C 2.07%
CCCc1[nH]nc2c1C(c1ccc(OC(=O)c3ccco3)cc1)C(C#N)=C(N)O2 (stereo not given) -14.4%
O=C(CN(Cc1ccccc1)C(=O)CCC(=O)Nc1ccccn1)NCCc1ccccc1 24.4%
Cc1c(Cl)cccc1NC(=O)NCc1ccc(C)n1C -21.2%
O=S(=O)(Nc1ccccc1Cl)c1cccc2nsnc12 -0.764%
O=C(NCc1ccccc1)c1onc(CSc2nc3ccccc3[nH]2)c1C(=O)NCc1ccccc1 7.32%

Potency, active:
Cc1cccc(NC(=O)c2nc[nH]c2C(=O)NCC(=O)OCc2ccccc2)c1 12.6 µM
Oc1ccc(N=Nc2nccs2)c(O)c1 7.08 µM
CCn1c(NC(=O)c2nn(C)cc2Br)nc2ccccc21 2.51 µM
COc1cc(SC#N)ccc1N=Cc1c(C)[nH]n(-c2ccc(C)cc2)c1=O 6.31 µM
O=c1c2ccccc2nc(N/N=C/c2ccccc2)n1O 11.2 µM
COc1ccc(-c2cn(-c3ccc(OC)cc3)c(=S)[nH]2)cc1 0.398 µM
Cc1ccccc1NC(=S)NNC(=O)c1cccc(Br)c1 11.2 µM
Cc1cc(C)c([N+](=O)[O-])cc1-c1ccc(/C=N/NC(=O)c2nonc2N)o1 11.2 µM
Cc1cc(C(=O)CCl)c(C)n1CC1COc2ccccc2O1 (stereo not given) 10 µM
S=C(NN=C1CCN(Cc2ccccc2)CC1)NC1CCCCC1 2.24 µM
O=C(NNc1ccccn1)c1ccc(Cl)nc1 12.6 µM
O=C(Cn1cnc2ccccc21)N/N=C/c1ccco1 12.6 µM
O=C(Nc1nnc(-c2ccccc2)o1)c1cc(-c2cccs2)nc2ccccc12 4.47 µM
COc1ccc(/C=C/c2noc(-c3ccccc3OC(C)=O)n2)cc1 11.2 µM
COc1ccc(-c2nnc(NC(=O)CS(=O)(=O)c3ccc(Cl)cc3)o2)c(OC)c1 17.8 µM
COc1cccc(C2c3[nH]c4ccccc4c3CCN2Cc2cccc(C)n2)c1 (stereo not given) 12.6 µM
COc1ccc2c(c1)c(C(=O)N/N=C/c1cccs1)c(C)n2C 15.8 µM
Fc1ccc(COc2cccc(-c3n[nH]c(=S)o3)c2)cc1 11.2 µM
C/C(=N\NC(=O)Cc1ccc(Cl)cc1)c1ccccn1 0.398 µM
COc1cc(NC(=S)NCc2ccco2)c(OC)cc1Cl 7.08 µM
